5 molecules from PubChem BioAssay can be followed below.

Active and inactive are the calls of the source. Unless noted, no rule for the calls is given here.

The nature of assay [1]: compounds binding Alexa647 anti-His antibody – biochemical, small-molecule microarray, 635 nm fluorescence, artefact control for SMM control protein annotation, primary screen (AID 1128).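 Also: score merges feature fluorescence with signal-to-noise for each printed compound spot.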 The following applies: higher = more signal.
The test system of assay [2] is Human papillomavirus type 1a E7 protein (residues 1-88). Kind of assay: HPV1a E7 small-molecule binders, primary screen, biochemical, small-molecule microarray, residues 1-88, 635 nm (AID 1129). The following applies: small-molecule microarray binding, fluorescence 635 nm; higher = more signal.
Assay [3] concerns the target Focal adhesion kinase 1 (Homo sapiens) (UniProt Q05397). The assay is described as follows: PTK2 protein binding on printed compound slides – biochemical, small-molecule microarray, 635/667 nm fluorescence, BSA, DTT, primary screen (AID 1130).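 Also: composite of spot emission at 667 nm and signal to noise over triplicate slides.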 The conditions noted are these: 635 nm fluorescence, higher = more signal.
In assay [4] the test system is Fibrinogen (Alexa647-labelled). The assay is described as follows: Alexa647-fibrinogen binding to printed small molecules – biochemical, small-molecule microarray, 635/667 nm fluorescence, artefact control for SMM control-protein annotation, profiling panel (AID 1131).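 Also: z-score merges 667 nm fluorescence with per-spot signal-to-noise over triplicate slides.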 The conditions noted are these: fibrinogen-A647 binding fluorescence, higher = more signal.
Assay [5] has as its target Follistatin (Homo sapiens) (UniProt P19883). Kind of assay: FST protein binding to printed compounds – biochemical, small-molecule microarray, 635/667 nm fluorescence, primary screen (AID 1132). The following applies: 635 nm fluorescence, higher = more signal.
Assay [6] concerns the target Fibroblast growth factor 2 (Homo sapiens) (UniProt P09038). Kind of assay: basic fibroblast growth factor binding to printed compounds – biochemical, small-molecule microarray, 635/667 nm fluorescence, primary screen (AID 1133). The conditions noted are these: FGF2, fluorescence 635/667, higher = more signal.
A short description of assay [7]: JC-1 mitochondrial potential readout, lung cancer cells – cell-based, A549, JC-1 fluorescence, basal, 24 h, 100 nL, profiling panel (AID 1138).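 Also: A549 lung adenocarcinoma cells under basal conditions with no added stimulus; test concentration not given here.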 The following applies: higher = more signal.
The test system of assay [8] is Lefty1. Kind of assay: Lefty1 protein binding to printed compounds – biochemical, small-molecule microarray, 635/667 nm fluorescence, primary screen (AID 1139). The following applies: fluorescence 635/667, higher = more signal.
Assay [9] has as its system wheat germ agglutinin (Triticum aestivum), Alexa647-labelled. Kind of assay: Alexa647-WGA lectin binding to printed small molecules – biochemical, small-molecule microarray, 635/667 nm fluorescence, artefact control for SMM control-protein annotation, profiling panel (AID 1140).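 Also: score merges 667 nm feature emission with signal to noise over triplicate slides.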 The conditions noted are these: WGA-A647 binding, 635 nm fluorescence, higher = more signal.
In assay [10] the target is Luciferin 4-monooxygenase (Photinus pyralis) (UniProt P08659). The assay is described as follows: inhibition of purified Photinus pyralis luciferase – biochemical, luminescence, purified enzyme, 2006 set, primary screen (AID 1141).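 Also: cell-free assay with purified firefly luciferase at 100 ng per well in PBS; test concentration not given here.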 The following applies: purified firefly luciferase, SteadyGlo luminescence, 30 min; higher = more signal, called active from +8 up or from −8 down.

Assay [11] deals with Wnt5a (protein binding on small-molecule microarray). The assay is described as follows: small molecules binding Wnt5a protein – biophysical, small-molecule microarray, 635/667 nm fluorescence, primary screen (AID 1142).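 Also: fluorescence read at 667 nm with signal to noise per printed feature.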 The following applies: 635 nm fluorescence, higher = more signal.
The nature of assay [12]: ATP-based viability of Huh7 replicon cells – cell-based, CellTiter-Glo luminescence, basal, 48 h, cytotoxicity control for HCV replication inhibitor project, primary screen (AID 1143).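 Also: Huh7 hepatoma cells carrying a hepatitis C replication reporter with no stimulus; test concentration not given here.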 The following applies: higher = more signal, called active from +8 up or from −8 down. (Replicon systems follow genome replication, usually without infectious particles.)
Assay [13] is described as follows: Pseudomonas biofilm growth suppression – PAO1 strain, BacTiter-Glo luminescence, LB-PBS, primary screen (AID 1144). The conditions noted are these: P. aeruginosa PAO1 biofilm, 12 h, higher = more signal.
A short description of assay [14]: basal CRE-LacZ reporter activity in PC12 – cell-based, unstimulated, primary screen (AID 1145). The following applies: no forskolin, luminescence, 4.5 h, higher = more signal, called active from +8 up or from −8 down.
Assay [15] is described as follows: forskolin-driven CRE-LacZ activity in PC12 – cell-based, CRE-LacZ reporter, forskolin-stimulated, primary screen (AID 1146).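 Also: PC12 cells with 6xCRE LacZ reporter stimulated by forskolin 10 µM; beta-galactosidase reporter signal reflecting CREB driven transcription.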 The following applies: luminescence, 4.5 h, higher = more signal, called active from +8 up or from −8 down.
Assay [16] addresses Streptavidin (Streptomyces avidinii) (UniProt P22629). The assay is described as follows: compounds binding control protein streptavidin – biophysical, small-molecule microarray, 635/667 nm fluorescence, artefact control for SMM compound annotation, primary screen (AID 1147).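 Also: signal reflects streptavidin binding to arrayed compounds as a control protein.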 The following applies: higher = more signal.
The nature of assay [17]: probe aInhba binding on compound microarray – biochemical, small-molecule microarray, 635/667 nm fluorescence, primary screen (AID 1148).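 Also: score merges 667nm spot fluorescence with signal-to-noise for antibody binding to printed compounds.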 The conditions noted are these: higher = more signal.
Assay [18] concerns the target Torsin-1A (Homo sapiens) (UniProt O14656). Kind of assay: TOR1A wild-type binding on microarray – cell lysate, small-molecule microarray, lysate, 635/667 nm, primary screen (AID 1149). The following applies: COS7 hTOR1A-WT lysate, 635 nm fluorescence, higher = more signal.
Assay [19] shares this target. The assay is described as follows: torsin A mutant lysate binding on microarrays – cell lysate, small-molecule microarray, COS7 lysate, 635/667 nm fluorescence, primary screen (AID 1150).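 Also: score pools 667 nm emission and signal to noise measuring lysate protein binding.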 The following applies: COS7 hTOR1A mutant lysate, 635 nm fluorescence, higher = more signal.
Assay [20] concerns Sonic hedgehog protein (Shh). Kind of assay: Sonic hedgehog microarray binding compounds – biochemical, small-molecule microarray, 635/667 nm fluorescence, primary screen (AID 1151).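 Also: Shh protein binding to compounds spotted on small-molecule microarray slides; score combines spot fluorescence intensity with signal-to-noise across triplicate slides.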 The following applies: 635 nm fluorescence, higher = more signal.

Sequence of Torsin-1A (Homo sapiens) (O14656 whole entry, looked up): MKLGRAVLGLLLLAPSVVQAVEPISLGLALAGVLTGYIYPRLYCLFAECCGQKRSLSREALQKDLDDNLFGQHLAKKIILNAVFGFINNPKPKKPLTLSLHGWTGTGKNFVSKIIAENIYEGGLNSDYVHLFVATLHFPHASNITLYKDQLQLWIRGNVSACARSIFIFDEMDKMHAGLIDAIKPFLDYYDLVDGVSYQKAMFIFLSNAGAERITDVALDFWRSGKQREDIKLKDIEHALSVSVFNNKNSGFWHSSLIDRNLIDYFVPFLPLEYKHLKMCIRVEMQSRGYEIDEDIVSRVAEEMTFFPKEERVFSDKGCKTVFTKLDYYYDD
Sequence of Focal adhesion kinase 1 (Homo sapiens) (Q05397 whole entry, looked up): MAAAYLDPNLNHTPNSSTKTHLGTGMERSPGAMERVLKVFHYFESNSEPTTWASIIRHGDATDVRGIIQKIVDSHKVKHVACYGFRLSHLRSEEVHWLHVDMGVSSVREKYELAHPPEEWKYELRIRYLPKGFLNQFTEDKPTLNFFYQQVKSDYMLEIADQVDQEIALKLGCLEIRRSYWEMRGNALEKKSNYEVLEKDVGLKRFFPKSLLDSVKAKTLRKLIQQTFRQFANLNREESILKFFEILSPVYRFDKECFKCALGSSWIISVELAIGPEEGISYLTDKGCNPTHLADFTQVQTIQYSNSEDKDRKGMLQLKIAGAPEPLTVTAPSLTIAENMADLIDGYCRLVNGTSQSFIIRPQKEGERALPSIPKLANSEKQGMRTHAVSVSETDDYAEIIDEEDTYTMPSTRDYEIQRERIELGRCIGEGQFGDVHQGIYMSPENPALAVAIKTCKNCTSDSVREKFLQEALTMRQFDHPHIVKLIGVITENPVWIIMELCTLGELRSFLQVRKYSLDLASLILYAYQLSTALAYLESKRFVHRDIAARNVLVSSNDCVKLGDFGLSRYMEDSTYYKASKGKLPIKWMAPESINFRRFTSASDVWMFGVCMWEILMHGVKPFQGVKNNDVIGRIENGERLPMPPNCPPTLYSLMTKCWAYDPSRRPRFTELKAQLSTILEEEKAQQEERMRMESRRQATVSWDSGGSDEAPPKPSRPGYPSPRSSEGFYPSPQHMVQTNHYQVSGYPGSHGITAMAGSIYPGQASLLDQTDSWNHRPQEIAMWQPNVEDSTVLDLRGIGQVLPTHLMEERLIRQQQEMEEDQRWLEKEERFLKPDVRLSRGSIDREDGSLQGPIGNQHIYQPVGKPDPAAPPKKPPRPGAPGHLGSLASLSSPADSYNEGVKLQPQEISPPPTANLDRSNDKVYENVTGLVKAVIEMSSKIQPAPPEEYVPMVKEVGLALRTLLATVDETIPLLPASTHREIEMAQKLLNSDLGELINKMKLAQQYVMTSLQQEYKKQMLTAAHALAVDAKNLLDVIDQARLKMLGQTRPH
Sequence of Fibroblast growth factor 2 (Homo sapiens) (P09038 whole entry, looked up): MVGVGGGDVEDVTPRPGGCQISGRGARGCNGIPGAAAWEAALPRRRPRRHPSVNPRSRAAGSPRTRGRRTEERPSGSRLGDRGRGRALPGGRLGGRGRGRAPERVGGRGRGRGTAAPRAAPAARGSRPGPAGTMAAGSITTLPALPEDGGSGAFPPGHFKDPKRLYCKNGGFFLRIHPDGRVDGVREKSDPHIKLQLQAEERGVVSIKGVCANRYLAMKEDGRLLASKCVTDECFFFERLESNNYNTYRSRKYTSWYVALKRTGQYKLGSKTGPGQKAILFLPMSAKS
Sequence of Streptavidin (Streptomyces avidinii) (P22629 whole entry, looked up): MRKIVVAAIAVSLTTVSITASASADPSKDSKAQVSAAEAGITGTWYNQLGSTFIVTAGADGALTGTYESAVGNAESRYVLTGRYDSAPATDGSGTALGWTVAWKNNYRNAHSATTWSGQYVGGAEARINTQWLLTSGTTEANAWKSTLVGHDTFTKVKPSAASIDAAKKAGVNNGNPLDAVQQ
Sequence of Follistatin (Homo sapiens) (P19883 whole entry, looked up): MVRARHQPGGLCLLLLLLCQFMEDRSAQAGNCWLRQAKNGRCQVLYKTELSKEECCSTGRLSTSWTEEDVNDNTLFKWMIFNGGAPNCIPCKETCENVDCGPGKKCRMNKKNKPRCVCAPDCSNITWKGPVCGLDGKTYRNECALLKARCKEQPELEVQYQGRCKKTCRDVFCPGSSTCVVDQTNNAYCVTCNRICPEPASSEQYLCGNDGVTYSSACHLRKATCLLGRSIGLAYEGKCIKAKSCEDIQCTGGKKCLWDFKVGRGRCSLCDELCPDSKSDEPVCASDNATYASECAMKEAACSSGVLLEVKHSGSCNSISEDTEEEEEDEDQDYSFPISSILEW
Sequence of Luciferin 4-monooxygenase (Photinus pyralis) (P08659 whole entry, looked up): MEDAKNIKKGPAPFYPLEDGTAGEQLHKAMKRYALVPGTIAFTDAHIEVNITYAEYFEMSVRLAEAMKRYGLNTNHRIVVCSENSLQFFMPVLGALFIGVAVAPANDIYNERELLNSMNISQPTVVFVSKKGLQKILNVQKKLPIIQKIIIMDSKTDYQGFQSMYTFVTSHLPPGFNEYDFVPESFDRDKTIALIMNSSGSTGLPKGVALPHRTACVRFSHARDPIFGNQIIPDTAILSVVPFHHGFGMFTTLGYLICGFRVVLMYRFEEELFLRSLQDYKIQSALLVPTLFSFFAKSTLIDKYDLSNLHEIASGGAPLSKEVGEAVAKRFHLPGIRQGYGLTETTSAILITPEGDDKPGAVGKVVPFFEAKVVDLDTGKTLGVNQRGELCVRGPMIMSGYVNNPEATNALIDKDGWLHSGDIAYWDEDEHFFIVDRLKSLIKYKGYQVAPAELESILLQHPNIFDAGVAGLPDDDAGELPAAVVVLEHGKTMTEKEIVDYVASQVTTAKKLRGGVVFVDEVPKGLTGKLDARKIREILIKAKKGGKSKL

As to `CC(C)=CCN(C(=O)C#Cc1ccccc1)[C@H](CO)c1ccccc1`, the composite z-score is 0.326 in [1]; 0.419 in assay [2]; -0.0317 in assay [3]; 0.237 in assay [4]; 0.653 in assay [5]; 0.766 in [6]. In addition, the composite z-score is 0.743 in [8]; 0.146 in assay [9]; -0.0314 in assay [11]; -0.131 in assay [16]; -0.15 in assay [17]; 0.423 in assay [18]. Also, the composite z-score in assay [19] was -0.0045; in assay [20], 0.708. Further, the z-score in [7] is -0.842; in [10], 0.265 (inactive); in [12], -8.76 (active); in [13] it was 1.15 (inactive); in assay [14], 14.3 (active); in assay [15], -4.52 (inactive).

As to `COC(=O)[C@@]1(Cc2ccccc2)[C@@H]2[C@@H](CC(=O)[C@H]2CC(=O)C(=O)N(C)C)CN1C(=O)c1ccccc1`, the composite z-score was 1.33 in assay [1]; 0.577 in [2]; 0.434 in [3]; 0.601 in [4]; -0.155 in assay [5]; -0.112 in [6]. Moreover, the composite z-score in assay [8] is -0.575; in assay [9], 0.0553; in assay [11] it was -0.087; in [16], 0.315; in assay [17] it was -0.0963; in assay [18], -0.115. For the same molecule, the composite z-score was 0.417 in [19] and -0.829 in [20]. The z-score was 1.19 in assay [7]; 0.558 (inactive) in assay [10]; -0.0162 (inactive) in assay [12]; -0.621 (inactive) in assay [13]; 0.201 (inactive) in [14]; 0.983 (inactive) in assay [15].

In the case of `CC(C)CNC(=O)[C@@]1(C)c2ccccc2C(=O)N(Cc2cc(F)cc(C(F)(F)F)c2)[C@H]1c1ccc(CO)cc1`, the composite z-score in [1] is 0.83; in [2] it was 0.85; in assay [3], 0.0301; in assay [4], 0.51; in assay [5], 1.16; in [6] it was 0.803. For the same molecule, the composite z-score was 0.372 in assay [8]; 0.154 in assay [9]; 0.03 in assay [11]; -0.26 in assay [16]; -0.0719 in assay [17]; 0.194 in assay [18]. Also, the composite z-score in assay [19] is 0.127; in assay [20], 1.23. For the same molecule, the z-score was 0.165 in assay [7]; 0.189 (inactive) in [10]; 0.169 (inactive) in [12]; -0.428 (inactive) in assay [13]; -0.321 (inactive) in assay [14]; 0.13 (inactive) in assay [15].

For the molecule `CCCC[C@H]1OB(O)C[C@H]2C1=C(COC)C[C@H]1C(=O)C=CC(=O)[C@H]12`, the composite z-score in assay [1] is 0.51; in assay [2], 0.215; in assay [3], -0.0157; in assay [4] it was 0.287; in assay [5], 0.865; in assay [6] it was 0.32. Also, the composite z-score in assay [8] is 0.96; in [9], 0.106; in [11] it was 0.269; in assay [16], -0.045; in assay [17], -0.0552; in assay [18], 0.283. The results for the composite z-score in assay [19] and in assay [20] were -0.0615 and 1.63, respectively. For the same molecule, the z-score in [7] is 0.777; in assay [10], -3.03 (inactive); in assay [12], -1.06 (inactive); in assay [13] it was -0.229 (inactive); in assay [14], 10.7 (active); in assay [15], 6.12 (inactive).

On to `CN1C(=O)C2C(C1=O)C1C=C(c3ccc(CO)cc3)C2C(c2cccs2)N1C` (stereo not given), for which the composite z-score was 0.495 in assay [1]; 0.157 in [2]; 0.0955 in assay [3]; 0.783 in [4]; -0.0613 in assay [5]; -0.25 in [6]. The composite z-score in [8] was -0.295; in assay [9], 0.742; in [11], -0.192; in assay [16], 1.56; in assay [17], -0.0523; in [18], 0.233. Further, the figures for the composite z-score in [19] and in assay [20] were 0.221 and 0.237, respectively. The z-score in [7] was -0.0324; in assay [10], -0.836 (inactive); in assay [12], -1.04 (inactive); in [13], 2.04 (inactive); in [14], 1.98 (inactive); in assay [15], -0.999 (inactive).
